Laboratory results published in PubChem BioAssay AID434970 (Sanford-Burnham Center for Chemical Genomics, 2010).
Hit rate of the full screen: of about 11,000 compounds, about 310 (2.8%) were called active. Cut-off read from the data, not from the text of the source: active = activity change below about -85%; inactive = the rest. The sample as a whole holds a higher share of actives than the screen did.

What follows are molecules tested on intestinal alkaline phosphatase [Mus musculus] (assay: mouse intestinal phosphatase enzyme activation – biochemical, luminescence, single concentration, confirmation (AID 434970)). Settings: purified mouse IAP, CDP-Star luminescence, 30 min, at 10 µM; activation factor: measured here: IAP activation factor, stronger effect = higher value; activity change, negative = activation: stronger effect = lower value.
`O=C(CSc1ncn[nH]1)CSc1ncn[nH]1` was tested, and the activation factor was 0.517 and the activity change, negative = activation was 48.3% (inactive).
For `CCOC(=O)c1ccc(NC(=O)NC2CC3CCC(C2)N3Cc2nnnn2C(C)(C)C)cc1` (stereo not drawn), the activation factor was 1.46 and the activity change, negative = activation was -45.8% (inactive).
For `COc1ccccc1C(=O)NCCN1CCN(C(=O)c2ccccc2OC)CC1`, the activation factor was 1.1 and the activity change, negative = activation was -10.1% (inactive).
`CCCNC(=O)c1ccccc1NC(=O)CN(c1ccccc1OCC)S(C)(=O)=O` was tested, and the activation factor was 1.15 and the activity change, negative = activation was -15.4% (inactive).
For `Cc1cccc(NC(=S)NC(C)CCc2ccccc2)c1` (stereo not drawn), the activation factor was 1.15 and the activity change, negative = activation was -14.6% (inactive).
In the case of `Cn1ncc(C#N)c1/N=C/N1CCOCC1`, the activation factor is reported as 1.05 and the activity change, negative = activation is reported as -4.75% (inactive).
With `O=C(O)c1ccccc1NC(=S)NC(NC(=O)c1ccccc1[N+](=O)[O-])C(Cl)(Cl)Cl` (stereo not drawn) the activation factor was 0.83 and the activity change, negative = activation was 17% (inactive).
With `CC[C@]12c3[nH]c4ccc(Cl)cc4c3CCN1C(=O)[C@@H](CC(=O)NC(C)(C)C)C[C@@H]2C(=O)N1CCN(C(=O)c2ccco2)CC1` the activation factor was 1.14 and the activity change, negative = activation was -13.7% (inactive).
In the case of `CCn1nc(C)c(CN2CCC(C(=O)Nc3cccc(-c4cccc(Cl)c4)c3)CC2)c1C`, the activation factor is reported as 4.74 and the activity change, negative = activation is reported as -374% (active).
In the case of `O=C(O)CCSc1nc(C(F)(F)F)cc(=O)n1-c1ccccc1`, the activation factor is reported as 1.01 and the activity change, negative = activation is reported as -1% (inactive).
With `O=C(CN(Cc1ccccc1F)C(=O)Cn1nnc(-c2cccs2)n1)NC1CCCCC1` the activation factor was 1.22 and the activity change, negative = activation was -22.1% (inactive).
`Cc1ccc(NC(=O)Nc2ccc(F)cc2)cc1Cl` was tested, and the activation factor was 1.51 and the activity change, negative = activation was -50.8% (inactive).
With `CC(C)c1ccc(NC(=O)C2CC(=O)Nc3nc4ccccc4n32)cc1` (stereo not drawn) the activation factor was 2.38 and the activity change, negative = activation was -138% (active).
For `O=S(=O)(c1ccc2ccccc2c1)N1CCCOC1`, the activation factor was 1.17 and the activity change, negative = activation was -16.5% (inactive).
For `COc1ccc(N2CCN(S(=O)(=O)/C=C/c3ccccc3)CC2)cc1`, the activation factor was 1.07 and the activity change, negative = activation was -7.05% (inactive).
With `O=C(Cc1ccccc1)NNC(=O)Nc1cccc(Cl)c1` the activation factor was 0.911 and the activity change, negative = activation was 8.85% (inactive).
In the case of `Cc1ccc(NC(=O)CS(=O)CC(=O)NCC2CCCO2)cc1` (stereo not drawn), the activation factor is reported as 1.07 and the activity change, negative = activation is reported as -6.55% (inactive).
For `COc1ccc(Cl)cc1NC(=O)CN1CCC(n2nnc3ccccc32)CC1`, the activation factor was 0.96 and the activity change, negative = activation was 4.05% (inactive).
`Cc1ccc(C)c(NC(=S)NC2CC3CCCC(C2)N3CC(C)C)c1` (stereo not drawn) was tested, and the activation factor was 1.24 and the activity change, negative = activation was -23.9% (inactive).
In the case of `COc1ccc(C(=O)Nc2ccccc2C(=O)N/N=C/c2cccc3ccccc23)cc1`, the activation factor is reported as 1.02 and the activity change, negative = activation is reported as -1.95% (inactive).
For `CCn1nccc1C(=O)Nc1ccc(Cl)c(Cl)c1`, the activation factor was 0.952 and the activity change, negative = activation was 4.85% (inactive).
For `CCOc1ccc(NC(=O)N2CCC(C(=O)c3ccc(F)cc3)CC2)cc1`, the activation factor was 1.07 and the activity change, negative = activation was -7.1% (inactive).
`Cc1cc(=O)n(CCO)c(O)c1C#N` was tested, and the activation factor was 1.02 and the activity change, negative = activation was -1.65% (inactive).
`COC(=O)c1cn(CC(=O)NC2CCCCC2)c2ccccc12` was tested, and the activation factor was 1.04 and the activity change, negative = activation was -3.9% (inactive).
With `Cc1cc(C)c2c(-n3cccc3)c(C(=O)NNS(=O)(=O)c3ccc(Br)cc3)sc2n1` the activation factor was 0.865 and the activity change, negative = activation was 13.5% (inactive).
In the case of `Cc1c(Cl)cccc1NC(=S)NCCC(c1ccccc1)c1ccccc1`, the activation factor is reported as 4.75 and the activity change, negative = activation is reported as -375% (active).
With `COc1ccc(C2(CNC(=O)Cc3ccc(OC)c(OC)c3)CCOCC2)cc1` the activation factor was 0.999 and the activity change, negative = activation was 0.05% (inactive).
In the case of `CCOC(=O)C1=CN(Cc2ccco2)S(=O)(=O)N(CC)C1c1cccc(OC)c1` (stereo not drawn), the activation factor is reported as 1.02 and the activity change, negative = activation is reported as -1.7% (inactive).
With `COC(=O)c1ccc(CC(=O)c2c(C)cc(O)cc2O)o1` the activation factor was 0.877 and the activity change, negative = activation was 12.3% (inactive).
With `COc1ccc(NC(=O)NC23CC4(C)CC(C)(CC(C)(C4)C2)C3)cc1` the activation factor was 2.08 and the activity change, negative = activation was -108% (active).
`OC[C@@H]1[C@@H](c2ccc(Cl)cc2)C(c2cccc(Cl)c2)=NN1c1ccccc1` was tested, and the activation factor was 2.2 and the activity change, negative = activation was -120% (active).
For `O=C(N1CCOCC1)C1(c2ccccc2)CCCCC1`, the activation factor was 0.901 and the activity change, negative = activation was 9.95% (inactive).
With `CC(C)CC(=O)NC(NC(=S)Nc1sc2c(c1C#N)CCCC2)C(Cl)(Cl)Cl` (stereo not drawn) the activation factor was 0.587 and the activity change, negative = activation was 41.3% (inactive).
`CC(C)[C@@H](CO)N(C)S(=O)(=O)c1ccccc1Br` was tested, and the activation factor was 1.01 and the activity change, negative = activation was -0.85% (inactive).
In the case of `S=C(NCCCc1ccccc1)Nc1ccc(Br)cc1`, the activation factor is reported as 1.72 and the activity change, negative = activation is reported as -71.9% (inactive).
In the case of `CCN(CC(=O)NCc1ccc(F)cc1)Cc1nc2ccccc2c(=O)[nH]1`, the activation factor is reported as 1.14 and the activity change, negative = activation is reported as -14.2% (inactive).
`O=C(NCCc1ccc(Cl)cc1)Nc1cccc(Cl)c1` was tested, and the activation factor was 1.92 and the activity change, negative = activation was -92.5% (inactive).
With `CC(C)OC(=O)NCCOC(=O)Nc1cccc(Cl)c1` the activation factor was 2.12 and the activity change, negative = activation was -112% (active).
For `CCc1cc(Cn2nc(-c3ccccc3)cc2C(=O)NCc2cccc(C(F)(F)F)c2)on1`, the activation factor was 2.52 and the activity change, negative = activation was -152% (active).
